# Rows were chosen to be rich in hits. Some 2.4% of all compounds tested hit in one or more screens of this group.
# SENP7 inh: SENP7 protease inhibition; recombinant SENP7, Z-RLRGG-aminoluciferin luminescence, 40 min; AID 434973; Q9BQF6; 1.5% of 330,000 active; inhibition, % at 5 µM;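 active = inhibition above about 50% at the single test dose, limit read from the data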;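 also: plate controls were DMSO with enzyme for no effect and no enzyme buffer wells for full effect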
# Target sequence (Q9BQF6 706-1050 limits assumed): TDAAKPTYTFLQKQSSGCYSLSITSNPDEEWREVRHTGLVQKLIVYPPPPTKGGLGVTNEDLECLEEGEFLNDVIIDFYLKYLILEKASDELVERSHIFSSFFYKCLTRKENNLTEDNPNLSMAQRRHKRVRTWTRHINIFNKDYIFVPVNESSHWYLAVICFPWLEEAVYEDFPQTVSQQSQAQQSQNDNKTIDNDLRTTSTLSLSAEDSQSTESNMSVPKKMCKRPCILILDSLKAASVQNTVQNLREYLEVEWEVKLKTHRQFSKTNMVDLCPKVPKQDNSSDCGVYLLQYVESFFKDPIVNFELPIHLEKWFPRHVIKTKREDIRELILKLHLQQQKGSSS
# SENP8 block-1: SENP8 (human) protease inhibition | Q96LD8 | recombinant SENP8, Nedd8 substrate fluorescence | inhibition, % at 20 µM | 0.64% of 360,000 active | AID 602440; in the data active = inhibition mostly above about 40%, no sharp cut-off; inactive = mostly below about 27%
# Platelet DG rel: platelet dense granule release activity; human platelet-rich plasma, SFLLRN dense granule ATP release, luminescence; 0.22% of 300,000 active; inhibition, %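 (compounds screened at 7.5 µM in platelet-rich plasma)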; AID 1663;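 active = mean replicate score, as percent of positive control, at or above 50; inconclusive = mean below 50 but at least one replicate at or above 50; inactive = mean and every replicate below 50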
# SENP6 inh: SENP6 protease inhibition; AID 2599; Q9GZR1; 1.8% of 330,000 active; Recombinant SENP6 catalytic domain, aminoluciferin luminescence; inhibition, % at 10 µM;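 active = inhibition above about 50% at the single tested dose, limit read from the data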;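 also: plate controls were DMSO wells with enzyme for no effect and DMSO wells lacking enzyme for full effect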
# SENP8 block-2: blocks the human protease SENP8; AID 2540; Q96LD8; 1.2% of 330,000 active; inhibition, % at 10 µM; purified SENP8, Z-RLRGG-aminoluciferin cleavage, luminescence; in the data active = inhibition above about 50%
# SENP8 confirm: confirmation of human SENP8 protease inhibitors; AID 488912; shares compounds with SENP7 inh; inhibition, % at 12.5 µM; 40% of 6,200 active; Recombinant SENP8, Z-RLRGG-aminoluciferin luminescence, 60 min;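 active = mean inhibition across replicates above about 50%, limit read from the data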
# SENP6 conf: human SENP6 inhibition, confirmed; recombinant SENP6, Z-RLRGG-aminoluciferin luminescence; inhibition, % at 12.5 µM; shares compounds with SENP7 inh; 58% of 6,200 active
# SENP7 conf: confirmation of human SENP7 protease inhibitors | shares compounds with SENP7 inh | recombinant SENP7, Z-RLRGG-aminoluciferin luminescence, 40 min | inhibition, % at 12.5 µM | 69% of 6,200 active
# Casp3 select: inhibits human caspase-3 in SENP selectivity test. shares compounds with SENP7 inh. purified caspase-3, Z-DEVD-aminoluciferin luminescence, 60 min. inhibition, % at 12.5 µM. 60% of 6,200 active. AID 488918;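 active = mean inhibition above about 50%, limit read from the data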;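 also: plate controls were enzyme with DMSO for no effect and wells without caspase-3 for full effect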
# Target sequence (P42574 28-227 limits assumed): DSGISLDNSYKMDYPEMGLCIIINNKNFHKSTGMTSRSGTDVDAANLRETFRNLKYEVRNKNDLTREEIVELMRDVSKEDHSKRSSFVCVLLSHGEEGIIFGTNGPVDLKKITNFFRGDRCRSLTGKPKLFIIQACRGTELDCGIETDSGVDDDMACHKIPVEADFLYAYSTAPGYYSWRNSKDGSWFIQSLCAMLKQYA
# SENP luc ctr: luminescence interference (SENP counter-screen); shares compounds with SENP7 inh; Pre-incubated SENP8/Z-RLRGG-aminoluciferin, luciferase luminescence interference; inhibition, % at 12.5 µM; 39% of 6,200 active; AID 488919;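 active = mean inhibition above about 50% when retested at one dose, limit read from the data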;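 also: plate controls were DMSO wells with completed reaction for no effect and substrate without enzyme for full effect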
# * marks the source's active call; other numbers are inactive results; ? = inconclusive; . = not tested or not shown.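 The calls were made as follows, unless noted: active = mean inhibition above about 50% in the one-dose retest (limit read from the data); inactive = the rest.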
SMILES,SENP7 inh,SENP8 block-1,Platelet DG rel,SENP6 inh,SENP8 block-2,SENP8 confirm,SENP6 conf,SENP7 conf,Casp3 select,SENP luc ctr
Cn1c(SCc2ccc(C#N)cc2Cl)nc2ccccc21,80*,16,4,75*,69*,8,76*,57*,24,10
COC(=O)CSc1nnc(CNS(=O)(=O)c2ccc(Br)cc2)n1C,0,16,5,-8,0,.,.,.,.,.
COc1ccc(N(C)S(=O)(=O)c2cccc(C(=O)NCc3ccc(C)cc3)c2)cc1,13,9,.,-24,6,.,.,.,.,.
CC(/C=N/N1CCN(c2ccccc2)CC1)=C\c1ccccc1,75*,14,12,0,11,-10,-6,-9,25,-3
Oc1[nH]c2ccc(Br)cc2c1N=Nc1ccc(F)cc1,7,23,5,-3,3,.,.,.,.,.
Cc1ccnc(NC(=O)c2cc3ccccc3o2)c1,99*,-4,29,94*,90*,96*,97*,102*,97*,94*
O=C(Nc1cccs1)Nc1ccc(F)cc1F,18,10,-14,11,-8,.,.,.,.,.
O=C(Nc1ccccc1)Oc1ccc[nH]c1=O,44,18,8,74*,11,-22,-14,2,12,15
O=C(COC(=O)COc1ccccc1)Nc1ncc([N+](=O)[O-])s1,76*,13,.,91*,88*,90*,89*,99*,92*,90*
CCOCCn1cnc2sc(C(=O)Nc3nc(C)c(C(=O)OCC)s3)c(C)c2c1=O,83*,.,.,53*,79*,10,5,10,3,4
Cc1c(C(=O)N2CCCCCC2)c(S(=O)(=O)NCc2ccccc2Cl)c(C)n1C,11,2,3,-12,-2,.,.,.,.,.
CN(C1CCCCC1)S(=O)(=O)c1ccc2c(c1)c(=O)c(C(=O)O)cn2C,.,17,.,.,.,.,.,.,.,.
Cc1ccc(/C=N/N=C/c2ccc(C)s2)s1,63*,22,-3,77*,41,42,60*,82*,29,46
COc1ccc(NC(C)C(=O)N/N=C/c2ccccc2OCc2cccc(Br)c2)cc1 (centres undefined),93*,20,2,5,2,-13,-6,-9,7,-2
Cc1ccc(NC(=O)COc2ccc3c(c2)CCC3)nc1,-3,2,-21,15,-16,.,.,.,.,.
CC(=O)Nc1ccc(/C=C/c2ccc3cccc([N+](=O)[O-])c3n2)cc1,9,25,1,11,-6,.,.,.,.,.
C/C(=N/NC(=O)c1ccccn1)c1ccco1,2,3,40,67*,63*,76*,67*,90*,92*,71*
CC(=O)NNC(=O)c1csc(-c2csc(C)n2)n1,4,2,.,-23,-2,.,.,.,.,.
CCCCCOc1ccc(CSc2ncn[nH]2)cc1,16,-17,-1,65*,50,71*,68*,86*,25,74*
Cc1cccc(NC(=O)c2cc3c(s2)-c2c(C)cccc2OC3)n1,86*,-406,21,18,40,4,7,6,14,11
O=C(c1cccs1)c1coc2ccc(O)cc12,28,24,-2,54*,21,41,48,77*,49,32
COc1ccc(-c2nnc(-c3cc(OC)c(OC)c(OC)c3)o2)cc1OC,0,-417,66*,5,15,.,.,.,.,.
O=S(=O)(c1cccs1)N1CCN(c2ccc(O)cc2)CC1,-1,19,-1,-11,0,.,.,.,.,.
O=c1[nH]c(N/N=C\c2ccc(F)cc2)nc2ccccc12,-8,-293,-9,-23,0,.,.,.,.,.
Cc1cccc(NC(=S)N=Nc2c(O)n(CN3CCOCC3)c3ccccc23)c1C,-6,18,0,-13,6,.,.,.,.,.
SMILES,SENP7 inh,SENP8 block-1,Platelet DG rel,SENP6 inh,SENP8 block-2,SENP8 confirm,SENP6 conf,SENP7 conf,Casp3 select,SENP luc ctr
O=C(Nc1cccc2ncccc12)c1cc2ccccc2o1,4,1,6,0,-5,.,.,.,.,.
Cc1ccc2ccc(C3C(=O)c4ccccc4C3=O)nc2c1,-5,28,-1,53*,52*,37,38,34,58*,4
COc1ccc(CNC(=O)COC(=O)c2ccc(S(=O)(=O)NCc3ccco3)cc2)cc1,-28,1,.,-11,-13,.,.,.,.,.
Nc1ccc(-c2nc3ccc(C(=O)O)cc3s2)cc1,.,-407,14,.,.,.,.,.,.,.
CC(=O)NC1=C(N(C)C2CCS(=O)(=O)C2)C(=O)c2ccccc2C1=O (centres undefined),25,66*,-3,67*,28,45,74*,42,4,-3
O=C(Nc1nccs1)C(Br)C(Br)c1ccccc1 (centres undefined),91*,3,-7,84*,79*,76*,73*,95*,85*,9
Cc1ccc(N2CCC(N3CCN(C4CCCCC4)C(CCO)C3)CC2)cc1 (centres undefined),4,13,-1,-13,-5,.,.,.,.,.
CCOc1ccc(N=Cc2c(O)c3ccccc3oc2=O)cc1,93*,-20,10,91*,83*,42,42,56*,38,7
Cn1nc([N+](=O)[O-])nc1N1CCOCC1,10,-1,-4,5,61*,-13,5,-3,-4,-3
COc1cc(C=C2C(=O)c3ccccc3C2=O)ccc1O,94*,18,35,-10,93*,13,91*,97*,80*,61*
COc1ccc(/C=C2\SC(=S)N(CCC(=O)Nc3cccc(C(=O)O)c3)C2=O)cc1,6,25,-6,62*,53*,35,33,21,21,15

# Screening data (PubChem)
